# Sampled rows, rich in hits. Any-hit rate of the full collection: about 3.8%.
# MBNL1-CUG inh – inhibitors of human MBNL1 binding to CUG repeat RNA. Q9NR56. TR-FRET MBNL1-His/biotin-(CUG)12 binding, 665/545 ratio. Potency, µM (top dose mostly 57.5 µM), without a hit: at the top dose activity change, negative = inhibition, usual class: inhibitors. 0.036% of 280,000 active; active means well fitted inhibition curve with a large enough effect in the signal ratio, with a control signal flat, not every such curve was filed as active; inconclusive means small, poorly fitted or top-dose-only effect, or effect the other way, or a change in a side signal; inactive means no such curve, though single readings can be large or run the other way; the % refers to the signal ratio; further: potency means the concentration at half of the fitted maximal effect; on the % scale 0 is the no-effect control and ±100 the full control effect
#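 Ratiometric TR-FRET (665 over 545 nm, excitation 340 nm) tracks disruption of MBNL1-His/biotin-(CUG)12 complex after 60 min at room temperature, with compounds at 92 nM to 58 uM final.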
# PLK1 PBD inh – PLK1 (human) polo-box domain binding inhibition; P53350; Plk1 PBD binding of FITC phosphopeptide, fluorescence polarization; Potency, µM, inactives show max response, negative = inhibition, actives largely listed as inhibitors; 2.8% of 360,000 active; further: potency means the concentration at half of the fitted maximal effect; series mostly up to about 57 µM; on the % scale 0 is the no-effect control and ±100 the full control effect; nearly all actives have a fitted effect of over 65% in size
# CBFb RUNX1 block – blocks binding between human CBF-beta and RUNX1; Potency, µM (series often up to 59.8 µM), for inactives: at the top dose activity, negative = inhibition, actives largely listed as inhibitors; AID 1477; 230,000 tested, under 10 active; AlphaScreen CBFb-His/RUNX1-biotin binding, biochemical; further: % of control where 0% means no effect
# Target sequence (Q01196 whole entry, looked up): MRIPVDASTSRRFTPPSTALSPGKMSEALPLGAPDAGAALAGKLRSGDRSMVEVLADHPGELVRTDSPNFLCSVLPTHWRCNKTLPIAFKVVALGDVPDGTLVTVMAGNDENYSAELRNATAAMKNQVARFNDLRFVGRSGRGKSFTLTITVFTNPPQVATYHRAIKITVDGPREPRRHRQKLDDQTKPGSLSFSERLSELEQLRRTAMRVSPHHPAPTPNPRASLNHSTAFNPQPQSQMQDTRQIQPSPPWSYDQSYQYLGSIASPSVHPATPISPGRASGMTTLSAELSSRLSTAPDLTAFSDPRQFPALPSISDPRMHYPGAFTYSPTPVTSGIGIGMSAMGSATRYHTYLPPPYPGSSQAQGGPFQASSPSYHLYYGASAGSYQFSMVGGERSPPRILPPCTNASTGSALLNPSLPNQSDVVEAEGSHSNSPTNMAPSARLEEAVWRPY
# Target sequence (Q13951 whole entry, looked up): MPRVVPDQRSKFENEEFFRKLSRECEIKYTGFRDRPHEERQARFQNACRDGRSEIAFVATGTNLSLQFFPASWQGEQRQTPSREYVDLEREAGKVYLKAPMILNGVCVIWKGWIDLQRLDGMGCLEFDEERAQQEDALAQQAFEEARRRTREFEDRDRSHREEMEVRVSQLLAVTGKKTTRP
#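 Compounds were screened at multiple concentrations against a preformed CBF-beta(His)/RUNX1(biotin) complex (30 nM of each) for 15 min at room temperature, followed by 90 min with nickel and streptavidin beads and AlphaScreen reading.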
# VDR inhibitor – inhibitors of human vitamin D receptor | Potency, µM, for inactives: max response, negative = inhibition, actives largely listed as inhibitors | P11473 | VDR-SRC2-3 peptide fluorescence polarization, 2 h | 0.93% of 400,000 active | AID 504847; further: potency means the concentration at half of the fitted maximal effect; on the % scale 0 is the no-effect control and ±100 the full control effect
#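 FP read-out; VDR + SRC2-3 coactivator peptide; 23 nl compound by pintool; 2 h RT incubation; reagents held at 4 deg C, protected from light.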
# KCNH2 WT inh – KCNH2 (human, wildtype) channel inhibition; activity change, % at 1.84 µM; 0.37% of 340,000 active; U2OS, BacMam KCNH2, thallium flux FluxOr; active compounds read low;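 active means maximum activity change below -70%; inconclusive means maximum activity change between -70% and -50%; inactive means maximum activity change above -50%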; further: on the % scale 0 is the no-effect control and ±100 the full control effect
#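 U2OS cells transduced with wild-type KCNH2 virus are loaded with FluxOr dye for 45 min, and thallium flux is measured in kinetic reads before and after stimulation buffer. Rate constants are normalized to DMSO controls.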
# KCNH2 3.1 block – blocks the human KCNH2 3.1 channel isoform | 0.95% of 340,000 active | U2OS KCNH2 3.1, thallium flux FluxOr; active compounds read low | activity change, % (tested at about 1.8 µM);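 active means maximum activity change below -70%; inconclusive means maximum activity change from -70% to -50%; inactive means maximum activity change above -50%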;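 further: thallium influx rate constant from kinetic fluorescence after stimulation buffer; on the % scale 0 is the no-effect control and ±100 the full control effect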
#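 Kinetic fluorescence (2 min after stimulation buffer) measures Tl+ influx through KCNH2 3.1 expressed by viral transduction in U2OS cells; the rate constant is normalized against DMSO controls serving as positive and negative references.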
# Numbers without * were called inactive; u = inconclusive; x = no result given. Unless noted, the call rests on the fitted dose curve; in most records, active means well fitted curve in the direction sought with a large enough effect; inconclusive means small, poorly fitted or top-dose-only effect, or another doubt; inactive means no such curve, though single readings can be large; an effect the other way counts as inactive or inconclusive.
SMILES,MBNL1-CUG inh,PLK1 PBD inh,CBFb RUNX1 block,VDR inhibitor,KCNH2 WT inh,KCNH2 3.1 block
O=C(/C(=C/O)N=Nc1ccccc1)c1ccc(Cl)cc1,2%,u,u,-17%,-2,5
O=c1[nH]ncc(N2CCCCCC2)c1Cl,0%,-1%,-1%,-12%,-9,-100*
O=C(COC(=O)C1CC2CCCC(C1)C2=O)Nc1nc(-c2ccc(F)c(F)c2)cs1 (stereo unspecified),x,-9%,x,0%,1,-94*
CCCN1CCC(=O)N(C(CSc2ccc(OC)cc2)CC(C)C)CC1 (stereo unspecified),x,x,8%,-21%,x,x
Cc1ccc(S(=O)(=O)NNc2ccccc2)cc1,-7%,28µM*,2%,u,0,8
COc1ccc(C(=O)NNC(=O)C(=O)Nc2ccc(C)c(Cl)c2)cc1,-9%,27µM*,23%,u,x,8
CC(=O)c1ccc(N=Nc2ccc(N(C)C)cc2)cc1,12%,-20%,-9%,14%,-17,x
COc1cccc(Nc2ccccc2C(=O)O)c1,-6%,-11%,-2%,2%,-5,4
c1ccc(Cc2nnc3sc(-c4ccco4)nn23)cc1,12%,21µM*,-13%,u,-15,-17
Cc1cccc(NC(=O)CSc2nc(-c3cccs3)cc(C(F)(F)F)c2C#N)c1C,x,x,x,-9%,x,x
Cc1ccc(-c2nn(-c3ccccc3)cc2C=C2SC(=S)N(CCS(=O)(=O)O)C2=O)cc1,x,11µM*,x,x,x,x
O=C(Nc1cccc(-c2csc(Nc3ccc(Cl)cc3)n2)c1)c1cccc(C(F)(F)F)c1,4%,-9%,18%,9%,0,-78*
Cc1cc(C)nc(NS(=O)(=O)c2ccc(NC(=O)CSc3ncn[nH]3)cc2)n1,-4%,27µM*,-3%,9%,1,3
O=[N+]([O-])c1ccc(NCCNCCOc2nonc2-c2ccccc2)c([N+](=O)[O-])c1,u,-5%,-24%,11%,-46,-93*
Cc1ccc2c(c1)-c1cc(C)nn1C(c1sccc1C)N2 (stereo unspecified),11%,-7%,29%,19%,-155*,2
CCCN(CCC)C(=O)CSc1nnc2cc(C)c3ccccc3n12,x,x,x,3%,x,x
CC(C)Cn1cnc2c(c(-c3ccccc3)c(-c3ccccc3)n2Cc2ccco2)c1=N,-5%,27%,-6%,-13%,-74*,-101*
N#Cc1c(-c2ccc(F)cc2)cc(-c2ccccc2)nc1SCC(=O)NCC(=O)O,x,19µM*,-2%,u,8,18
O=C(Nc1ccc(C(F)(F)F)cc1)C1CCCN(c2cnccn2)C1 (stereo unspecified),x,x,x,2%,x,x
CCOC(=O)c1ccc2c(c1)sc1nc(-c3ccc(OCC)cc3)cn12,x,x,x,-3%,x,x
O=C(Nc1nnc(S(=O)(=O)N2CCN(c3ccc(F)cc3)CC2)s1)c1ccc(Cl)cc1,x,x,x,-6%,x,x
CN(C)CCNC(=O)c1ccc2c(=O)n(Cc3ccc(Cl)cc3)c(=S)[nH]c2c1,-3%,-29%,x,-13%,-9,-8
Cc1ccc([N+](=O)[O-])cc1NC(=O)CCCOc1ccccc1,7%,-5%,0%,-9%,3,-110*
Cc1ccc(S(=O)(=O)NCCC(=O)Nc2ccc(C)cc2C(=O)c2ccccc2)cc1,-7%,27µM*,-2%,u,5,-7
CCc1ccccc1NC(=O)CSc1ncc(S(=O)(=O)c2ccccc2)c(=O)[nH]1,x,x,x,-17%,x,x
CN(C)CCNC(=O)c1ccc(-n2c(-c3ccccc3)cc3c2CCCC3)cc1,x,x,x,-6%,x,x
COc1ccc(C(=S)N2CCOCC2)cc1OC(=O)c1ccc([N+](=O)[O-])cc1,u,17µM*,x,u,39,-41
Cc1cc(NC(=O)c2ccc(C(C)(C)C)cc2)no1,x,u,x,4%,-3,18
COc1ccc(C=NNC(=O)CCCCC(=O)NN=Cc2ccc(OC)cc2)cc1,x,-1%,x,2%,-4,-6

# Screens from PubChem.
